M1 antag = human M1 muscarinic receptor antagonists, primary screen, CHO-K1 cells, Fluo-8 calcium fluorescence, 1536-well; inhibition, % at 3 µM; CHO-K1 hM1, ACh EC80 antagonist; 360,000 compounds, 1.3% hits; AID 588852, 2011; Muscarinic acetylcholine receptor M1 (Homo sapiens), P11229;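 active = percent inhibition above its own plate's cutoff, namely the mean of that plate's compound wells plus 3 SD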;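 also: peak over basal fluorescence ratio during 140 s after agonist addition; 0% = ACh EC80 plus DMSO and 100% = DMSO alone without agonist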
Target sequence (P11229 whole entry, looked up): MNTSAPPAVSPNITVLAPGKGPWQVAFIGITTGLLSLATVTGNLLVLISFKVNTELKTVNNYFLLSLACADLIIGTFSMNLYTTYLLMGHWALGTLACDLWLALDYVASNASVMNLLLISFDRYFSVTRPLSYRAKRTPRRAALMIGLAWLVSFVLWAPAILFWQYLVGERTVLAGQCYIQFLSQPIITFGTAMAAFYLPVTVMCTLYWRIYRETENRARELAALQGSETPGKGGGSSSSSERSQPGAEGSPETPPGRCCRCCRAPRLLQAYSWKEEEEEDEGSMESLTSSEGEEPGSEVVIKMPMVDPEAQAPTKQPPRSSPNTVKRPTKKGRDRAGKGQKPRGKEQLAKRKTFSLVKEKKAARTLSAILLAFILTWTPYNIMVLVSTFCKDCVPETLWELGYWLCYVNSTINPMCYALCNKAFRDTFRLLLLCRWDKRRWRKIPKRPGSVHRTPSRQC
CHO-K1 Ca ag = counter-screen for M1 agonists: effect in parental CHO-K1 cells | Fluo-8 calcium fluorescence; scaled to maximal ATP response, vehicle zero | activation, % at 3 µM | 360,000 compounds, 0.48% hits | AID 602248, 2012; in the data active = activation above about 15%;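 also: untransfected CHO-K1 host cells lacking M1 receptor as counterscreen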
M1 PAM parental = nonselective calcium activators in parental CHO-K1 cells, primary screen, counter-screen for M1 PAM project, cell-based, Fluo-8 calcium fluorescence, full deck, 1536-well. ATP EC20; 0% at ATP EC20, 100% at ATP max. activation, % at 3 µM. 360,000 compounds, 0.02% hits;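 active = activation above the run cutoff, the mean activation of all test compounds plus 3 SD, cut at about 40% in these data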;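 also: peak over basal fluorescence ratio in a 140 s read after ATP addition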
CHO-K1 Ca antag = counter-screen for M1 antagonists: effect in parental CHO-K1 cells. ATP-induced calcium, Fluo-8 fluorescence. 360,000 compounds, 0.6% hits. AID 602250. inhibition, % at 3 µM;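 active = inhibition above a per-plate cutoff, the plate's mean sample inhibition plus 3 SD, cut at about 24% in these data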;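 also: 0% = DMSO plus EC80 ATP and 100% = DMSO alone without ATP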
M1 PAM = human M1 muscarinic receptor positive allosteric modulators, primary screen, CHO-K1 cells, Fluo-8 calcium fluorescence, 1536-well; Muscarinic acetylcholine receptor M1 (Homo sapiens), P11229; CHO-K1 hM1, ACh EC20; 0% = ACh EC20, 100% = maximal ACh; activation, % at 3 µM; 360,000 compounds, 0.088% hits; in the data active = activation above about 19%, passing the limit was not always enough
M1 ag = human M1 muscarinic receptor agonists, primary screen, Fluo-8 calcium fluorescence, CHO-K1 cells, HTS; CHO-K1 hM1, agonist mode; 0% DMSO, 100% acetylcholine EC100; Muscarinic acetylcholine receptor M1 (Homo sapiens), P11229; 360,000 compounds, 0.33% hits; activation, % at 3 µM;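 active = activation above the run's mean compound activation plus 3 SD, cut at about 16% in these data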;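 also: peak over basal fluorescence ratio within a 140 s kinetic read after compound addition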
An asterisk follows results filed as active. This is a sample that favours compounds with a hit; in the whole collection about 2.3% have one here.

Screening Cn1nc(C(C)(C)C)cc1C(=O)N1CCCCC1c1cc(C(=O)Nc2ccccc2)no1 (stereo unspecified) returned M1 antag 7.0, CHO-K1 Ca ag 2.8, M1 PAM parental -4.0, CHO-K1 Ca antag 12.3, M1 PAM -5.7 and M1 ag -4.2.
For O=C(N1CCN(CCO)CC1)N1c2ccccc2C=Cc2ccccc21 the results were M1 antag 30.7*, CHO-K1 Ca ag 0.1, M1 PAM parental 27.8, CHO-K1 Ca antag -14.5, M1 PAM -14.9 and M1 ag -6.0.
For COc1ccccc1C(CNC(=O)c1cccc(S(=O)(=O)Nc2ccc(F)cc2)c1)N1CCCC1 (stereo unspecified) the results were M1 antag 100.6*, CHO-K1 Ca ag 0.4, M1 PAM parental -5.9, CHO-K1 Ca antag -1.0, M1 PAM -30.9 and M1 ag -8.2.
For CCN(CC)CCN(Cc1cc2cc3c(cc2[nH]c1=O)OCO3)C(=S)NCCCOC the results were M1 antag -12.3, CHO-K1 Ca ag 0.5, M1 PAM parental 26.5, CHO-K1 Ca antag 0.0, M1 PAM 9.5 and M1 ag -7.3.
For CCN1C(=O)c2ccccc2S(=O)c2ccc(C(=O)N3CCOCC3)cc21 (stereo unspecified) the results were M1 antag 7.4, CHO-K1 Ca ag 18.2*, M1 PAM parental 6.8, CHO-K1 Ca antag -0.4, M1 PAM -5.1 and M1 ag -7.3.
For CC(C)CN1C(=S)SC(C)(C)C1n1oc(=O)n(-c2ccccc2)c1=O (stereo unspecified) the results were M1 antag 1.8, CHO-K1 Ca ag 0.0, M1 PAM parental 4.5, CHO-K1 Ca antag 1.1, M1 PAM -5.0 and M1 ag -9.4.
Screening O=C(O)c1cn2c3c(ccc(Cl)c3c1=O)OCC2 returned M1 antag -28.2, CHO-K1 Ca ag 0.5, M1 PAM parental 6.8, CHO-K1 Ca antag -8.5, M1 PAM 26.0* and M1 ag 0.5.
For O=C1CN(C(=O)COC(=O)c2oc3ccccc3c2COc2ccccc2)c2ccccc2N1 the results were M1 antag -2.3, CHO-K1 Ca ag -0.3, M1 PAM parental -4.6, CHO-K1 Ca antag 4.3, M1 PAM 2.1 and M1 ag -4.2.
Screening CCN(CC)S(=O)(=O)c1ccc(C(=O)OCn2nnc3ccccc3c2=O)cc1 returned M1 antag active, CHO-K1 Ca ag 10.7, M1 PAM parental 2.1, CHO-K1 Ca antag 7.6, M1 PAM -14.7 and M1 ag -1.6.
`CC(NC(=O)C1CCN(S(=O)(=O)c2cc([N+](=O)[O-])ccc2Cl)CC1)c1ccccc1` (stereo unspecified) gave M1 antag 3.3, CHO-K1 Ca ag 1.8, M1 PAM parental 20.9, CHO-K1 Ca antag 4.9, M1 PAM 2.7 and M1 ag -4.4.
`NCC/C=C1/c2ccccc2CSc2ccccc21` gave M1 antag 69.4*, CHO-K1 Ca ag 1.3, M1 PAM parental 3.5, CHO-K1 Ca antag -4.0, M1 PAM -21.6 and M1 ag -6.2.
CCCn1c2ccc(C)cc2c2nnc(SCCN3CCCCC3)nc21 was read as M1 antag 19.9, CHO-K1 Ca ag 0.3, M1 PAM parental -7.0, CHO-K1 Ca antag -13.7, M1 PAM -19.9 and M1 ag -10.4.
`C=CC[n+]1c(/C=C2\C=Cc3cc(C)ccc3N2CC)ccc2ccccc21` gave M1 antag 53.8*, CHO-K1 Ca ag 16.0*, M1 PAM parental -6.8, CHO-K1 Ca antag 38.1*, M1 PAM -14.4 and M1 ag 2.6.
Screening O=C1CCC(c2ccccc2)(C2CCN(Cc3ccccc3)CC2)C(=O)N1 (stereo unspecified) returned M1 antag 98.0*, CHO-K1 Ca ag 0.2, M1 PAM parental 7.1, CHO-K1 Ca antag -3.7, M1 PAM -24.4 and M1 ag -6.4.
For Cc1ccc(S(=O)(=O)N(C)C)cc1NC(=O)COc1ccccc1C(=O)Nc1ccccc1 the results were M1 antag 16.0, CHO-K1 Ca ag 5.1, M1 PAM parental -10.6, CHO-K1 Ca antag 13.9, M1 PAM -8.9 and M1 ag -2.5.
CCCCC1CCC(C(=O)OC(C)C(=O)Nc2ccc(NC(C)=O)cc2)CC1 (stereo unspecified) was read as M1 antag 7.8, CHO-K1 Ca ag -0.2, M1 PAM parental 24.4, CHO-K1 Ca antag -18.5, M1 PAM -1.7 and M1 ag -0.4.
`O=C(COC(=O)c1ccc2c(=O)n3c(nc2c1)CCC3)NC1CCS(=O)(=O)C1` (stereo unspecified) gave M1 antag -15.7, CHO-K1 Ca ag -0.1, M1 PAM parental -7.8, CHO-K1 Ca antag -5.6, M1 PAM 12.9 and M1 ag -0.8.
`CC1(C)N=C(N)N=C(N)N1CCCCc1ccccc1` gave M1 antag 51.6*, CHO-K1 Ca ag 2.2, M1 PAM parental 0.9, CHO-K1 Ca antag -4.2, M1 PAM -26.5 and M1 ag -8.3.
`CCOC(=O)NN1C(=O)c2ccccc2NC1c1ccc(N(C)C)cc1` (stereo unspecified) gave M1 antag -7.4, CHO-K1 Ca ag 1.1, M1 PAM parental 17.2, CHO-K1 Ca antag -6.7, M1 PAM 6.2 and M1 ag 16.9*.
For CC(C)(C)N(Cc1ccccc1)C(=O)c1ccc(Cl)cc1[N+](=O)[O-] the results were M1 antag 38.9*, CHO-K1 Ca ag 2.2, M1 PAM parental -13.2, CHO-K1 Ca antag 16.0, M1 PAM -28.7 and M1 ag -10.2.
`CCOC(=O)c1cc(-c2ccccc2)n(CC(=O)N2CCCC2)c1C` gave M1 antag 2.5, CHO-K1 Ca ag 2.0, M1 PAM parental 9.5, CHO-K1 Ca antag 3.8, M1 PAM 0.8 and M1 ag -1.1.
`COc1ccc(C(CCNCc2ccc(OC)c(OC)c2)c2ccc(F)cc2)cc1` (stereo unspecified) gave M1 antag 9.5, CHO-K1 Ca ag 17.9*, M1 PAM parental -0.7, CHO-K1 Ca antag 7.5, M1 PAM -1.9 and M1 ag -0.3.
For Cc1csc(N(C)C(=O)CSc2nnc(COc3cccc4ccccc34)o2)n1 the results were M1 antag 15.6, CHO-K1 Ca ag -0.5, M1 PAM parental 60.9*, CHO-K1 Ca antag 5.6, M1 PAM -8.5 and M1 ag -3.4.
Screening COCC1CCCN(C(=O)c2cc(COc3ccc4ncccc4c3)on2)C1 (stereo unspecified) returned M1 antag 34.5*, CHO-K1 Ca ag 14.4, M1 PAM parental -4.3, CHO-K1 Ca antag 25.0*, M1 PAM -11.4 and M1 ag 9.1.
Screening CN(c1ccccc1)S(=O)(=O)c1ccc(C(=O)NCc2ccccc2CN2CCCC2)cc1 returned M1 antag 21.2, CHO-K1 Ca ag 17.2*, M1 PAM parental -12.7, CHO-K1 Ca antag 9.7, M1 PAM -16.4 and M1 ag -5.9.
